The target of test [1] is Nuclear receptor subfamily 1 group I member 2 (Homo sapiens) (UniProt O75469). Put plainly: Human pregnane X receptor (PXR) small molecule agonists, qHTS assay (AID 1346982). Also: nearly all actives have a fitted effect of over 35% in size. The essentials:
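Luciferase signal from ONE-Glo (30 min, room temperature) measured activation of hPXR-driven CYP3A4 reporter expression in PXR-Luc HepG2 cells treated with compounds for 24 hr at 37 C.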
A general note: Quantitative high-throughput screening tests each substance at several concentrations.

The target of test [2] is Cytochrome P450 2D6 (Homo sapiens) (UniProt P10635). The experiment in a line: Cytochrome P450 Family 2 Subfamily D Member 6 (CYP2D6) small molecule antagonists: luciferase reporter qHTS assay (AID 1671196). Also: nearly all actives have a fitted effect of over 50% in size. Also: potency is read from the fitted curve at half-maximal effect. As to activity change, negative = inhibition: series mostly up to about 120 µM. The essentials:
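Read-out is luminescence from luciferin formed by CYP2D6 turnover of a proluciferin substrate, recorded as relative luminescence units. Reactions ran 1 h at room temperature after NADPH regeneration solution was added.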
(In general: Reporter assays use an easily measured gene product as a stand-in for the process of interest.)

The target in test [3] is Cytochrome P450 2C19 (Homo sapiens) (UniProt P33261). Put plainly: Cytochrome P450 Family 2 Subfamily C Member 19 (CYP2C19) small molecule antagonists: luciferase reporter qHTS assay (AID 1671197). Also: nearly all actives have a fitted effect of over 65% in size. Also: potency is read from the fitted curve at half-maximal effect. As to activity change, negative = inhibition: series mostly up to about 120 µM. The essentials:
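First, compounds are pinned into enzyme-substrate mix and held 10 min at room temperature. Second, NADPH regeneration solution is added and plates incubate 1 h at 37C. Third, detection reagent is added and luminescence read after 20 min.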

Test [4] has as its target Voltage-gated inwardly rectifying potassium channel KCNH2 (Homo sapiens) (UniProt Q12809). Put plainly: Human Ether-a-go-go-Related Gene (hERG) channel small molecule antagonists: fluorescence cell-based qHTS assay (AID 1671200). Also: series mostly up to about 77 µM; nearly all actives have a fitted effect of over 50% in size. The essentials: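 Thallium flux as potassium surrogate: FluxOR II dye loaded 1 h at room temperature into hERG-expressing U2OS cells, then stimulus buffer added after 10 min. Kinetic 480 nm excitation/540 nm emission read, 2 min.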
On the technique in general: The hERG channel carries a current that helps repolarise heart muscle cells.

The target in test [5] is Cytochrome P450 3A4 (Homo sapiens) (UniProt P08684). The experiment in a line: Cytochrome P450 Family 3 Subfamily A Member 4 (CYP3A4) small molecule antagonists: luciferase reporter qHTS assay (AID 1671201). Also: nearly all actives have a fitted effect of over 50% in size. Also: potency is read from the fitted curve at half-maximal effect. As to activity change, negative = inhibition: series mostly up to about 120 µM. The essentials:
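Recombinant human CYP3A4 converts a proluciferin substrate to luciferin over 1 h at room temperature after NADPH regeneration solution is added (compound preincubated 10 min); detection reagent stops reaction, luminescence read 20 min later as relative units.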

The target of test [6] is Cytochrome P450 2C9 (Homo sapiens) (UniProt P11712). The experiment in a line: Cytochrome P450 Family 2 Subfamily C Member 9 (CYP2C9) small molecule antagonists: luciferase reporter qHTS assay (AID 1671198). Also: nearly all actives have a fitted effect of over 50% in size. Also: potency is read from the fitted curve at half-maximal effect. As to activity change, negative = inhibition: series mostly up to about 120 µM. The essentials: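 Enzyme-substrate mix preincubated with compound 10 min at room temperature; reaction started with NADPH regeneration solution, 1 h 37C. Luminescent luciferin product read after 20 min detection reagent.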
Cytochrome P450 2C9 (Homo sapiens), sequence (P11712 whole entry, looked up): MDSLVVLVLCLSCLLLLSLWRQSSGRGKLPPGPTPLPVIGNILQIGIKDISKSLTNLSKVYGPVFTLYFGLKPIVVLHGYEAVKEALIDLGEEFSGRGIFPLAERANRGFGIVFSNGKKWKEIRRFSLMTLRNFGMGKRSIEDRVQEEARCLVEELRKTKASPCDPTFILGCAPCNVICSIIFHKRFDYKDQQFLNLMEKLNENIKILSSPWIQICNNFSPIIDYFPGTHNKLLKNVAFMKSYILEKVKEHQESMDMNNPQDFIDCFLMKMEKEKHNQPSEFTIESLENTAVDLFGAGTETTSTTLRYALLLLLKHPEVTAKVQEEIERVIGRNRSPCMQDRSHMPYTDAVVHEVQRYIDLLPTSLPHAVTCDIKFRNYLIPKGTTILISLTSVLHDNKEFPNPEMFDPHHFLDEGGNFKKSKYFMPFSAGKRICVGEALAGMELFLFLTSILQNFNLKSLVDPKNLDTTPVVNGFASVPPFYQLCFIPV

The target of test [7] is Cytochrome P450 1A2 (Homo sapiens) (UniProt P05177). Put plainly: Cytochrome P450 Family 1 Subfamily A Member 2 (CYP1A2) small molecule antagonists: luciferase reporter qHTS assay (AID 1671199). Also: nearly all actives have a fitted effect of over 50% in size. Also: potency is read from the fitted curve at half-maximal effect. As to activity change, negative = inhibition: series mostly up to about 120 µM. The method, boiled down:
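P450-Glo CYP1A2, 1536-well qHTS: enzyme/proluciferin substrate + cpd (DMSO), 10 min RT; NADPH regen, 1 h RT; detection reagent, 20 min; luminescence, RLU.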

In test [8] the target is Nuclear receptor subfamily 1 group I member 2 (Homo sapiens) (UniProt O75469). Put plainly: CYP3A4 induction through human pregnane X receptor (PXR) by small molecules, qHTS assay (AID 1346984). Also: nearly all actives have a fitted effect of over 40% in size. The essentials: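 Luminescence readout: luciferase signal after One-Glo (30 min, room temperature), following 3 h at 37C with 3uM final Luciferin-IPA P450 substrate. Cells were DPX-2 (HepG2, PXR/CYP3A4-luc co-transfected) dosed for 24 h.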
Nuclear receptor subfamily 1 group I member 2 (Homo sapiens), sequence (O75469 whole entry, looked up): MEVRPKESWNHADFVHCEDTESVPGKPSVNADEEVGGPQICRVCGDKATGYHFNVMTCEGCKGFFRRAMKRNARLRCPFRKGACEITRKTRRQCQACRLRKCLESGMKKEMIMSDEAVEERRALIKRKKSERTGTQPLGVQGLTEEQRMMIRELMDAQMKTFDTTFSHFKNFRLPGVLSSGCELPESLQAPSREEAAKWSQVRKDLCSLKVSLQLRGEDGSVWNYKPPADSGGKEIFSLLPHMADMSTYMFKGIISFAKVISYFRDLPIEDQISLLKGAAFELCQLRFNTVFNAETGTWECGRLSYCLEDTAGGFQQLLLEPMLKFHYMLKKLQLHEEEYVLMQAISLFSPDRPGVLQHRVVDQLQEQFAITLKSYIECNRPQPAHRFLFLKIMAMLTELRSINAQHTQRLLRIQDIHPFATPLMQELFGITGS

The target is the same in test [9]. Put plainly: Human pregnane X receptor (PXR) activation by small molecules, qHTS assay (AID 1346985). Also: nearly all actives have a fitted effect of over 40% in size. The essentials: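 DPX-2 cells (HepG2 co-transfected with a PXR response element and a CYP3A4-promoter luciferase construct) were seeded at 2,000 per well, rested 5 hr at 37C, then exposed to DMSO-dissolved compounds for 24 hr. Activation was read as luciferase luminescence.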

Inconclusive results are not listed. Values without a mark were called inactive. Active and inactive are the calls of the source. Calls follow the shape of the dose curve; as a rule, active = well fitted curve in the direction sought with a large enough effect in the repeat runs; inconclusive = weak or mixed curves; inactive = no such curve, though single readings can be large; an effect the other way counts as inactive or inconclusive. Where a SMILES comes first, the peptide text is derived from it.
% is scaled to controls: 0 for no effect and ±100 for the full control effect.

Cytochrome P450 2C19 (Homo sapiens), sequence (P33261 whole entry, looked up): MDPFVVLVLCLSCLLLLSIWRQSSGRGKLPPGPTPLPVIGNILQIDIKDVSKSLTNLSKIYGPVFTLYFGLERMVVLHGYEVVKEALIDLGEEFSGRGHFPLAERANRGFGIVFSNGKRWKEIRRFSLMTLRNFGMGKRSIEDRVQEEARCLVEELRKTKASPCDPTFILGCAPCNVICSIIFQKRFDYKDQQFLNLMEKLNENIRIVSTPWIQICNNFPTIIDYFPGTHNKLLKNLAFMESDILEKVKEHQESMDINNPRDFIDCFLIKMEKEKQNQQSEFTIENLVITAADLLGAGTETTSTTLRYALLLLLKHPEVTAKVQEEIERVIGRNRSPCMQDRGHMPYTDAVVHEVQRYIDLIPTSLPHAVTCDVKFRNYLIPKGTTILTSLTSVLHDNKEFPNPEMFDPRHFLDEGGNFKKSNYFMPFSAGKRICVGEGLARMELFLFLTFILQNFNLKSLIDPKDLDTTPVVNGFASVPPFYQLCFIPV
Cytochrome P450 2D6 (Homo sapiens), sequence (P10635 whole entry, looked up): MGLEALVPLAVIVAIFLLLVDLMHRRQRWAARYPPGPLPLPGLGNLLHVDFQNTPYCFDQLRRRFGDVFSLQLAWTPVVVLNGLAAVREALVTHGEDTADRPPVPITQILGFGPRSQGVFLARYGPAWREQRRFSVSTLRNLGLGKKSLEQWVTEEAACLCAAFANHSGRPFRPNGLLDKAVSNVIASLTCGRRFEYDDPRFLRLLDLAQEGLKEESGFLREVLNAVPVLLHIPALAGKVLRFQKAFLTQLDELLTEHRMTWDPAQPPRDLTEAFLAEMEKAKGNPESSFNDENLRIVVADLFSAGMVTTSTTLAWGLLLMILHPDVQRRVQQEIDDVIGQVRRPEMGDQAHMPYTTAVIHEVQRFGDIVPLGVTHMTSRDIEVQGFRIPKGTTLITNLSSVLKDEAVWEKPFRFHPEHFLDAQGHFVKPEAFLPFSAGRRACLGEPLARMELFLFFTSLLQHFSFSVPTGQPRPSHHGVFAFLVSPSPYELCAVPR
Cytochrome P450 1A2 (Homo sapiens), sequence (P05177 whole entry, looked up): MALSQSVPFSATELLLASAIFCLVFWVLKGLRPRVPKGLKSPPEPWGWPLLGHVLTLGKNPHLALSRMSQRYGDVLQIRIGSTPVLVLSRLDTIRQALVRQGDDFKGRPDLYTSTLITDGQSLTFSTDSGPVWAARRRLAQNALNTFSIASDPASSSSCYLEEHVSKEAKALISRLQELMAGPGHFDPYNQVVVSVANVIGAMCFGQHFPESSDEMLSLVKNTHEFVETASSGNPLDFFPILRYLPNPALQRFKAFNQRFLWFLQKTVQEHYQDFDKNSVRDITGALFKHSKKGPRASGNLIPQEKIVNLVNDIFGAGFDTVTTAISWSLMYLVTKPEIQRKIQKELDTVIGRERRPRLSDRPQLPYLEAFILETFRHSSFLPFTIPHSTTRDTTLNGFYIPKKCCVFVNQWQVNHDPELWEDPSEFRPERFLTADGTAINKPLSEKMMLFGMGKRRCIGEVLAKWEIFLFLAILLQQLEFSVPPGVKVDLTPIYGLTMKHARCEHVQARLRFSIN
Cytochrome P450 3A4 (Homo sapiens), sequence (P08684 whole entry, looked up): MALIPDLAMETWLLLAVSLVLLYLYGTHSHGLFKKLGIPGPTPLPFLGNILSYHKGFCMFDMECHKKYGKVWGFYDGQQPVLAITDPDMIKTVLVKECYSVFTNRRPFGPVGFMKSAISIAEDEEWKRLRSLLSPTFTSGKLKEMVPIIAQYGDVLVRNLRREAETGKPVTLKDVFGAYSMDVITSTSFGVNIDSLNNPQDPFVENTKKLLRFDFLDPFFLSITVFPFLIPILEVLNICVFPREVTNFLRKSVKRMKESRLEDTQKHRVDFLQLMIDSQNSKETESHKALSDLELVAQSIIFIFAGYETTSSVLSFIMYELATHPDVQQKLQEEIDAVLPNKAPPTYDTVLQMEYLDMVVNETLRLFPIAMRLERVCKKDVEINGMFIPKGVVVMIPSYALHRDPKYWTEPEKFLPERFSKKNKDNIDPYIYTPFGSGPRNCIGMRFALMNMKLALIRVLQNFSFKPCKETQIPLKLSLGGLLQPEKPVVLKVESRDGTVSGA
Voltage-gated inwardly rectifying potassium channel KCNH2 (Homo sapiens), sequence (Q12809 whole entry, looked up): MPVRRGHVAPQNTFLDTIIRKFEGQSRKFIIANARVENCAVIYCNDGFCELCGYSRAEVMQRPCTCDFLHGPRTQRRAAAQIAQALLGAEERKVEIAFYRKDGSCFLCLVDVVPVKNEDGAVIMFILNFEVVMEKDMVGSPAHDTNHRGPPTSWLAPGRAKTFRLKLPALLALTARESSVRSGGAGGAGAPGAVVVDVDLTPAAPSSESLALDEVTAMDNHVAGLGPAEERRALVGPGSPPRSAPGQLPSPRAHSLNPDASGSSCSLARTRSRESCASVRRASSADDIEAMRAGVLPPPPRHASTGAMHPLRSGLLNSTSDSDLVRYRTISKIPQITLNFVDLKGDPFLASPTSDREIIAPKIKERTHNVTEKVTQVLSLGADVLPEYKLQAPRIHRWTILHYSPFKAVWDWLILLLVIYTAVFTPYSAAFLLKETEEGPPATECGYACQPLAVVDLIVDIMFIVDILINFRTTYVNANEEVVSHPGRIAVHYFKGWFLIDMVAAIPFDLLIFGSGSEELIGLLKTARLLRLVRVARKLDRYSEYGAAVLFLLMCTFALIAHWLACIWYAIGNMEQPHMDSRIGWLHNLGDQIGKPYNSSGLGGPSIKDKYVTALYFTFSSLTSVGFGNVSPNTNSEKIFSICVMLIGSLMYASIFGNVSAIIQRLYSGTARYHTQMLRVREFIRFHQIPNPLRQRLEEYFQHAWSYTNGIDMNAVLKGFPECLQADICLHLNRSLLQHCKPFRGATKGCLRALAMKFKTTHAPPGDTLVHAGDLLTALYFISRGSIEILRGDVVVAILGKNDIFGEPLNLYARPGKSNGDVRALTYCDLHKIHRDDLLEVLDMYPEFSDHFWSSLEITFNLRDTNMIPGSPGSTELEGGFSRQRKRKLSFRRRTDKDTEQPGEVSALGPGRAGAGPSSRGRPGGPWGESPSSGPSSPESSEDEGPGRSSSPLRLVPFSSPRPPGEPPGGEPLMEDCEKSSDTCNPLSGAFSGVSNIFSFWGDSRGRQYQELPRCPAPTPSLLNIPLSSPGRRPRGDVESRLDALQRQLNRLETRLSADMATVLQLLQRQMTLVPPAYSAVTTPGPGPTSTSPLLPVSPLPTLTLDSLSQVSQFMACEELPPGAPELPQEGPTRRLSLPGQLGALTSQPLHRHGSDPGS

On to `c1ccc(-c2nn[nH]n2)cc1`, for which the Potency entry in test [1], in test [2], in [3], in test [4] and in [5] was “inactive” throughout.
Turning to `CC(C)=CCC/C(C)=C/COC=O`, the Potency entry in [1], in [2], in [3], in [6] and in test [5] was “inactive” in each case.
As for `CCCC(=O)OC/C=C(\C)CCC=C(C)C`, the Potency entry in test [1], in [2], in test [3] and in test [5] was “inactive” each time.
Take `CCN1CCCC1CN` (stereo not drawn): the Potency entry in test [1], in test [2], in test [6], in [7] and in [5] was “inactive” throughout.
Take `CC(=O)N[C@@H](CO)C(=O)N[C@@H](CC(=O)O)C(=O)N[C@@H](CCCCN)C(=O)N1CCC[C@H]1C(=O)O` (Ac-SDKP-OH): the Potency entry in [1], in test [2], in test [3], in [7], in test [4] and in [5] was “inactive” each time.
For the compound `CC(C)Nc1ccccc1`, the Potency result in [1], in test [2], in [3], in test [6] and in test [5] was “inactive” each time.
Turning to `Cc1c(Cl)cccc1Cl`, the Potency result in [1], in [2], in [3], in [6], in test [4] and in test [5] was “inactive” throughout.
Take `CC/C(C)=N\O[Si](C)(O/N=C(\C)CC)O/N=C(\C)CC`: the Potency entry in test [1] and in [4] was “inactive” each time. The Potency in [2] was 32.1 µM (active); in test [3], 22.8 µM (active); in test [7], 40.5 µM (active); in test [5] it was 12.8 µM (active).
As to `O=C1CCCCO1`, the Potency entry in test [1], in test [2], in [3], in test [4] and in test [5] was “inactive” in each case.
For `COc1cc(OC)nc(O[C@H](C(=O)O)C(OC)(c2ccccc2)c2ccccc2)n1`, the Potency result in test [1], in test [2], in test [3], in test [7] and in [5] was “inactive” in each case.
As for `C=CC(=O)CCCCC`, the Potency entry in test [1], in test [2], in [3], in [6] and in [5] was “inactive” throughout.
Take `CC12CCC(C1)C(C)(C)C2O` (stereo not drawn): the Potency entry in test [1], in [2], in test [3], in [6], in test [4] and in [5] was “inactive” in each case.
With `CCCSSCCC`, the Potency result in test [1], in [2], in test [3], in test [6] and in [5] was “inactive” in each case.
As for `C=C(C)[C@@H]1CC=C(C)C(=O)C1`, the Potency entry in [1], in test [2], in test [3], in [6], in test [4] and in test [5] was “inactive” in each case.
With `OC[C@@H](O)C(O)[C@@H](O)CO` (stereo partly drawn), the Potency entry in [1], in [2], in test [7], in test [4] and in [5] was “inactive” each time. The Potency in [3] is 40.4 µM (active).
`C=CCCCCCCCC`: the Potency entry in [1], in test [2], in [3], in [4] and in test [5] was “inactive” throughout.
For `C/C=C(\C)C(=O)OCCc1ccccc1`, the Potency entry in [1], in test [2], in [4] and in [5] was “inactive” each time. Moreover, the Potency in test [3] and in test [7] was 39.9 µM (active) each time.
As to `CCCCOCCOC(=O)COc1ccc(Cl)cc1Cl`, the Potency entry in test [1], in test [2], in [4] and in test [5] was “inactive” in each case. Moreover, the Potency in [3] was 79.6 µM (active); in test [7] it was 20 µM (active).
Regarding `CC(C)CCOC(=O)c1ccccc1`, the Potency result in test [1], in test [2], in [3], in test [6] and in [5] was “inactive” throughout.
Turning to `CCCCCc1cccc(=O)o1`, the Potency entry in test [1], in [2], in test [4] and in test [5] was “inactive” in each case. The Potency in test [7] was 35.6 µM (active).
As for `CC(=O)CC(=O)Nc1ccc(C)cc1C`, the Potency entry in test [1], in test [2] and in test [4] was “inactive” throughout. Besides, the Potency in test [6] was 31.7 µM (active).
With `CC1(C)CC(OC(=O)CCCCCCCCC(=O)OC2CC(C)(C)NC(C)(C)C2)CC(C)(C)N1`, the activation in test [1] is 26.4% [at 19 µM]. Also, the activity change, negative = inhibition in test [2] was -17.8% [at 23.6 µM]; in test [6] it was -10.9% [at 23.6 µM]; in test [7], -5.32% [at 23.6 µM].
Take `CC1CC(=O)CC(C)(C)C1` (stereo not drawn): the Potency result in [1], in test [2], in test [3], in test [6], in [4] and in [5] was “inactive” in each case.
Turning to `COC(=O)CCCCC(CCSS/C(CCO)=C(\C)N(C=O)Cc1cnc(C)nc1N)SC(C)=O` (stereo not drawn), the Potency result in [1], in test [2], in test [6] and in test [4] was “inactive” each time.
On to `Cc1c(C(=O)c2c[nH]n(C)c2=O)ccc(S(C)(=O)=O)c1C1=NOCC1`, for which the Potency result in test [1], in test [2] and in test [5] was “inactive” throughout. Moreover, the Potency was 12.9 µM (active) in test [6] and 14.5 µM (active) in [7].
Take `Cc1cc(-c2ccccc2)nnc1NCCN1CCOCC1`: the Potency result in test [1], in [3], in [7] and in test [4] was “inactive” throughout. In addition, the Potency in [2] is 8.71 µM (active).
On to `C[C@H]1[C@@H](c2ccccc2)NC(=O)N1C`, for which the Potency entry in test [1], in [2], in test [6], in test [4] and in test [5] was “inactive” in each case.
Turning to `CCCCCCCCCOC(=O)CCCCC(=O)OCCCCCCC`, the Potency result in [1], in [2], in test [3], in [6], in test [4] and in test [5] was “inactive” in each case.
Regarding `CC(=O)O[C@@H]1CC2CCC1(C)C2(C)C` (stereo partly drawn), the Potency result in test [8] and in test [9] was “inactive” each time.

Values taken from PubChem BioAssay (Tox21).
